Data as given in PubChem BioAssay (NCATS).
Results filed as inconclusive are left out. Activity calls are given as the source filed them. Calls come from the whole dose curve; as a rule, active = well fitted curve in the direction sought with a large enough effect; inconclusive = small, poorly fitted or top-dose-only effect, or another doubt; inactive = no such curve, though single readings can be large; an effect the other way counts as inactive or inconclusive.

How the values were obtained:
HACAT = experiment: qHTS assay to identify novel small-molecules to repurpose for Merkel cell carcinoma treatment (AID 1296009); conditions: MCC and control cell lines, CellTiter-Glo viability, 72 h; at 44.8 µM (top of the series) unless noted; note: nearly all actives have a fitted effect of over 60% in size
In short: (§1)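 Dose-response viability screen; 72 hr exposure at 37 degree celsius; CellTiter-Glo added, 10 min room temperature, luminescence read; RLUs scaled between no-cell and DMSO wells.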

MCC-13 = experiment: as above; conditions: MCC and control cell lines, CellTiter-Glo viability, 72 h; series mostly up to 46 µM
In short: as §1

MCC-26 = experiment: as above; conditions: MCC and control cell lines, CellTiter-Glo viability, 72 h; series mostly up to 46 µM
In short: as §1

MKL-1 = experiment: as above; conditions: MCC and control cell lines, CellTiter-Glo viability, 72 h; series mostly up to 46 µM
In short: as §1

MKL-2 = experiment: as above; conditions: MCC and control cell lines, CellTiter-Glo viability, 72 h; series mostly up to 46 µM
In short: as §1

NIH3T3 = experiment: as above; conditions: MCC and control cell lines, CellTiter-Glo viability, 72 h; at 44.8 µM (top of the series) unless noted
In short: as §1

UISO = experiment: as above; conditions: MCC and control cell lines, CellTiter-Glo viability, 72 h; series mostly up to 46 µM
In short: as §1

WaGa = experiment: as above; conditions: MCC and control cell lines, CellTiter-Glo viability, 72 h; series mostly up to 46 µM
In short: as §1

C33A = experiment: Primary qHTS to identify gynecologic anti-cancer compounds using libraries of approved drugs and bioactive compounds (AID 1345084); conditions: Gynecologic cancer cell panel viability, ATPlite luminescence, 48 h; series mostly up to 57.5 µM; note: nearly all actives have a fitted effect of over 55% in size
In short: (§2)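 Cells, 1,000 per well, were allowed to settle for 16 h at 37 C before compound addition. Five concentrations were tested for 48 h, and viability was read by ATPlite luminescence after 15 min at room temperature.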

CAOV3 = experiment: as above; conditions: Gynecologic cancer cell panel viability, ATPlite luminescence, 48 h; series mostly up to 57.5 µM
In short: as §2

CASKI = experiment: as above; conditions: Gynecologic cancer cell panel viability, ATPlite luminescence, 48 h; series mostly up to 57.5 µM
In short: as §2

Es-2 = experiment: as above; conditions: Gynecologic cancer cell panel viability, ATPlite luminescence, 48 h; series mostly up to 57.5 µM
In short: as §2

HeLa = experiment: as above; conditions: Gynecologic cancer cell panel viability, ATPlite luminescence, 48 h; series mostly up to 57.5 µM
In short: as §2

Hek293T [1] = experiment: as above; conditions: Gynecologic cancer cell panel viability, ATPlite luminescence, 48 h, control line for the selectivity index; series mostly up to 57.5 µM
In short: as §2

JEG-3 = experiment: as above; conditions: Gynecologic cancer cell panel viability, ATPlite luminescence, 48 h; series mostly up to 57.5 µM
In short: as §2

OV90 = experiment: as above; conditions: Gynecologic cancer cell panel viability, ATPlite luminescence, 48 h; series mostly up to 57.5 µM
In short: as §2

PA-1 = experiment: as above; conditions: Gynecologic cancer cell panel viability, ATPlite luminescence, 48 h; series mostly up to 57.5 µM
In short: as §2

Tov-21-G = experiment: as above; conditions: Gynecologic cancer cell panel viability, ATPlite luminescence, 48 h; series mostly up to 57.5 µM
In short: as §2

HEK293T [2] = experiment: qHTS assay to identify novel small-molecules to repurpose for Merkel cell carcinoma treatment (AID 1296009); conditions: MCC and control cell lines, CellTiter-Glo viability, 72 h; at 44.8 µM (top of the series) unless noted; note: nearly all actives have a fitted effect of over 60% in size
In short: as §1

SKOV3 = experiment: Primary qHTS to identify gynecologic anti-cancer compounds using libraries of approved drugs and bioactive compounds (AID 1345084); conditions: Gynecologic cancer cell panel viability, ATPlite luminescence, 48 h; series mostly up to 57.5 µM; note: nearly all actives have a fitted effect of over 55% in size
In short: as §2

Measured: Potency

CC(=O)Nc1ccc(S(=O)(=O)Nc2cc(C)on2)cc1
inactive: HACAT | MCC-13 | MCC-26 | MKL-1 | MKL-2 | NIH3T3 | UISO | WaGa | C33A | CAOV3 | CASKI | Es-2 | HeLa | Hek293T [1] | JEG-3 | OV90 | PA-1 | Tov-21-G

Cc1c(N)cccc1C(F)(F)F
inactive: HACAT | HEK293T [2] | MCC-13 | MCC-26 | MKL-1 | MKL-2 | UISO | WaGa | C33A | CASKI | Es-2 | HeLa | Hek293T [1] | JEG-3 | OV90 | PA-1 | Tov-21-G

O=c1[nH]c2ccccc2c(=O)n1CCCl
inactive: HACAT | MCC-13 | MCC-26 | MKL-1 | MKL-2 | NIH3T3 | UISO | WaGa | C33A | CAOV3 | CASKI | Es-2 | Hek293T [1] | JEG-3 | OV90 | PA-1 | SKOV3 | Tov-21-G

COc1ccc2c(c1)CCCC2=O
inactive: HACAT | MCC-13 | MCC-26 | MKL-1 | MKL-2 | NIH3T3 | UISO | WaGa | C33A | CAOV3 | CASKI | Es-2 | HeLa | Hek293T [1] | JEG-3 | OV90 | PA-1 | Tov-21-G

CCN(CC)CC(=O)OCC(=O)[C@@]1(O)CC[C@H]2[C@@H]3CCC4=CC(=O)CC[C@]4(C)[C@H]3[C@@H](O)C[C@@]21C
inactive: HACAT | MCC-13 | MCC-26 | MKL-1 | MKL-2 | NIH3T3 | UISO | WaGa | C33A | CAOV3 | CASKI | Es-2 | HeLa | Hek293T [1] | JEG-3 | OV90 | PA-1 | SKOV3 | Tov-21-G

O=C1Nc2cc(Cl)ccc2Oc2ccccc21
inactive: HACAT | HEK293T [2] | MCC-13 | MCC-26 | MKL-1 | MKL-2 | WaGa | C33A | CAOV3 | CASKI | Es-2 | HeLa | Hek293T [1] | JEG-3 | OV90 | PA-1 | SKOV3 | Tov-21-G

CN=C(N)NC(=O)Nc1c(C)cccc1C
inactive: HACAT | MCC-13 | MCC-26 | MKL-1 | MKL-2 | UISO | WaGa | C33A | CAOV3 | CASKI | Es-2 | HeLa | Hek293T [1] | JEG-3 | OV90 | PA-1 | SKOV3 | Tov-21-G

Cc1ncc(CO)c(CO)c1O
inactive: HACAT | MCC-13 | MCC-26 | MKL-1 | MKL-2 | UISO | WaGa | C33A | CAOV3 | CASKI | Es-2 | HeLa | Hek293T [1] | JEG-3 | OV90 | PA-1 | SKOV3 | Tov-21-G

COc1cc(C(=O)NC2CCCNC2)cc(OC)c1OC (configuration not stated)
inactive: HACAT | MCC-13 | MCC-26 | MKL-1 | MKL-2 | UISO | WaGa | C33A | CAOV3 | CASKI | Es-2 | HeLa | Hek293T [1] | JEG-3 | OV90 | PA-1 | SKOV3 | Tov-21-G

CC(C)OP(=O)(CP(=O)(OC(C)C)OC(C)C)OC(C)C
inactive: HACAT | MCC-13 | MCC-26 | MKL-1 | MKL-2 | UISO | WaGa | C33A | CAOV3 | CASKI | Es-2 | HeLa | Hek293T [1] | JEG-3 | OV90 | PA-1 | SKOV3 | Tov-21-G

CCN1CCN(C(=O)N[C@@H](C(=O)N[C@@H]2C(=O)N3[C@@H]2SC(C)(C)[C@H]3C(=O)O)c2ccccc2)C(=O)C1=O
inactive: HACAT | MCC-13 | MCC-26 | MKL-1 | MKL-2 | UISO | WaGa | C33A | CAOV3 | CASKI | Es-2 | HeLa | Hek293T [1] | JEG-3 | OV90 | PA-1 | SKOV3 | Tov-21-G

CCC(C(=O)OCCN1CCOC(c2ccccc2)C1C)c1ccccc1 (configuration not stated)
inactive: HACAT | MCC-13 | MCC-26 | MKL-1 | MKL-2 | UISO | WaGa | C33A | CAOV3 | CASKI | Es-2 | HeLa | Hek293T [1] | JEG-3 | OV90 | PA-1 | SKOV3 | Tov-21-G

O=C(OCC1(COC(=O)c2cccnc2)CCCC(COC(=O)c2cccnc2)(COC(=O)c2cccnc2)C1O)c1cccnc1
inactive: HACAT | MCC-13 | MCC-26 | MKL-1 | MKL-2 | UISO | WaGa | C33A | CAOV3 | CASKI | Es-2 | HeLa | Hek293T [1] | JEG-3 | OV90 | PA-1 | SKOV3 | Tov-21-G

CC(=O)N(c1onc(C)c1C)S(=O)(=O)c1ccc(N)cc1
inactive: HACAT | MCC-13 | MCC-26 | MKL-1 | MKL-2 | UISO | WaGa | C33A | CAOV3 | CASKI | Es-2 | HeLa | Hek293T [1] | JEG-3 | OV90 | PA-1 | SKOV3 | Tov-21-G
